# This is a sample that favours compounds with a hit; in the whole collection about 19% have one here.
# ASM inhibitor = Inhibitors of Secretory Acid Sphingomyelinase (S-ASM): qHTS | Potency, µM (series often up to 57.5 µM), most hits filed as inhibitors | placental ASM, HMU-PC fluorogenic substrate, 60 min | actives 0.006% (n = 340,000)
# Target sequence (P17405 47-631 limits assumed): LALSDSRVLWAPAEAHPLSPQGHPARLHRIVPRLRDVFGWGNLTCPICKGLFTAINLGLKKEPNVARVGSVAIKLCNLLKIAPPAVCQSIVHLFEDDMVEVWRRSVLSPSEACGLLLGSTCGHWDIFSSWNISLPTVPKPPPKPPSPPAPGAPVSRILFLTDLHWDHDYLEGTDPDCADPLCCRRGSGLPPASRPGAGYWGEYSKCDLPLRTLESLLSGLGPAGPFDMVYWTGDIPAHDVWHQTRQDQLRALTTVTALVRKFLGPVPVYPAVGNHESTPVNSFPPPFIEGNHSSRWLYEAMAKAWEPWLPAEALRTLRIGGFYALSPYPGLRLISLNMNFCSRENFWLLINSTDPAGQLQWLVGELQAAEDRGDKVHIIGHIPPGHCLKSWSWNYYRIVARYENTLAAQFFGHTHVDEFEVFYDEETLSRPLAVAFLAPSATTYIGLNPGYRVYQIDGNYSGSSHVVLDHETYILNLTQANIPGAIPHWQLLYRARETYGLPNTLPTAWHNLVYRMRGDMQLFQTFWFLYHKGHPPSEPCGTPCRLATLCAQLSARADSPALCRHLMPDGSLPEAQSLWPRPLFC
#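 Human placenta-derived ASM enzyme was preincubated with compound for 10 minutes at room temperature, then given fluorogenic substrate HMU-PC0 (9 uM final) for 60 minutes at 37 °C; a pH 10 stop preceded fluorescence reading at Ex 386/Em 447 nm.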
# TDP1 cell noCPT = qHTS for Inhibitors of human tyrosyl-DNA phosphodiesterase 1 (TDP1): qHTS in cells in absence of CPT; AID 686978, 2013; actives 15% (n = 420,000); DT40 Tdp1-/- hTDP1 cells, no CPT, ATP luminescence, 48 h; Potency, µM (highest dose often 46.2 µM), hits mostly inhibitors; also: nearly all actives have a fitted effect of over 55% in size
#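 Chicken DT40 Tdp1-/- cells stably complemented with human TDP1 were seeded at 400 cells/well with DMSO in place of 20 nM camptothecin. After compound pinning, cells grew at least 48 hr at 37 °C; viability read by CellTiter-Glo luminescence.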
# IL1B secr inh = qHTS for Inhibitors of Inflammasome Signaling: IL-1-beta AlphaLISA Primary Screen | activity change, % at 57.5 µM | actives 4.7% (n = 360,000) | THP-1 LPS/ATP IL-1B secretion, AlphaLISA, 16 h; stronger effect = lower value | AID 743279, 2014; in the data active = activity change below about -50%; inconclusive = mostly about -30% to -49%
#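 THP-1 cells pretreated 1 hr with compounds (up to 57.5 uM final), then stimulated with LPS (250 ng/mL final) plus ATP (1.25 mM final); secreted IL-1B measured by AlphaLISA after 16 hr, decreased signal indicating inhibition.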
# TGFb SMAD3 inh = qHTS for Inhibitors of TGF-b | actives 1.2% (n = 410,000) | Potency, µM (doses to about 46.1 µM), actives largely listed as inhibitors | HepG2 CAGA-GFP TGF-b/SMAD3 reporter, GFP fluorescence, 18 h; TGF-beta stimulated, 500 pg/mL final; also: nearly all actives have a fitted effect of over 65% in size
#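 Read-out: total well GFP (ex488/em500-530) summed from mean per-cell fluorescence. Cells: HEPG2 CAGA-GFP, 1% FBS DMEM, 18 h at 37 degrees C with 500 pg/mL final TGF-beta. Unstimulated wells served as the full-inhibition control; stimulated DMSO wells = 0%.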
# HepG2 viability = qHTS for Inhibitors of TGF-b: Cytotox Counterscreen; HepG2 CAGA-GFP viability, ATP luminescence, 18 h; actives 0.76% (n = 410,000); Potency, µM (doses to about 46.1 µM), actives largely listed as cytotoxic
#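 CellTiter-Glo luminescence gave cytotoxicity after 18 hours at 37 degrees C. The cells were HepG2 CAGA-GFP in 1% FBS DMEM, stimulated with 500 pg/mL TGF-beta after compound addition. %Activity was normalised to no-cell wells (complete cell-killing) and DMSO (no toxicity), and curves were fitted and classified.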
# DT40 TDP1 CPT = qHTS for Inhibitors of human tyrosyl-DNA phosphodiesterase 1 (TDP1): qHTS in cells in presence of CPT | chicken DT40 Tdp1-/-;hTDP1 cells + 20 nM CPT, ATP luminescence, 48 h | actives 12% (n = 420,000) | AID 686979, 2013 | Potency, µM (doses to about 46.2 µM), usual class: inhibitors; also: nearly all actives have a fitted effect of over 55% in size
#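 Chicken DT40 Tdp1-/- cells stably complemented with human TDP1 were seeded at 400 cells/well in medium containing 20 nM camptothecin, exposed to pin-transferred compounds, and grown at 37 °C for at least 48 hr. Viability was read as ATP luminescence.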
# Hits are given with their value; – = inactive; ? = inconclusive; · = no result given. Unless noted, calls follow the shape of the dose curve; as a rule, active = well fitted curve in the direction sought with a large enough effect; inconclusive = small, poorly fitted or top-dose-only effect, or another doubt; inactive = no such curve, though single readings can be large; an effect the other way counts as inactive or inconclusive.
SMILES,ASM inhibitor,TDP1 cell noCPT,IL1B secr inh,TGFb SMAD3 inh,HepG2 viability,DT40 TDP1 CPT
CCOc1ccc2oc(-c3ccccc3)c(C(=O)N(C)C)c2c1,–,18µM,–,–,–,?
O=C(/C=C/c1ccc(O)c(O)c1)O[C@H]1C[C@@](O)(C(=O)O)CC(O)C1O (stereo partly drawn),·,–,·,·,·,–
CN(C)c1ccnc2sc(C(=O)NCc3ccccc3)c(N)c12,–,?,·,–,–,16µM
CC(C)(C)N1C(=O)[C@H]2[C@@H](c3ccc(Br)cc3)N3C(=O)N(c4ccc(Br)cc4)C(=O)[C@@]3(Cc3ccccc3)[C@H]2C1=O,–,?,–,–,–,21µM
COc1ccc(S(=O)(=O)NCC(=O)Nc2ccc3c(c2)OCCO3)cc1OC,–,–,–,–,–,–
CCOCCn1c(N2CCCN(C)CC2)nc2ccccc21,·,–,·,·,·,–
COC(=O)c1c(-c2ccc(Cl)cc2)noc1N1CCN(c2ccc(F)cc2)CC1,·,21µM,·,–,–,21µM
CCc1ccc(NC(=O)c2nc3nc(C)cc(C(F)F)n3n2)cc1,·,?,·,–,–,?
Cc1cc2nc(-c3nnnn3-c3c(C)cccc3C)c(=O)[nH]c2cc1C,·,16.4µM,–,·,·,?
CC(C)n1cc(NC(=O)c2cc(-c3ccccc3)on2)cn1,–,3.7µM,–,?,–,5.2µM
COc1cc(/C=C2/N=C(C3CCCCC3)OC2=O)cc(OC)c1OC,–,–,–,?,–,–
CC1CN(CCS(=O)(=O)c2cc(Cl)ccc2Cl)CC(C)O1 (stereo not drawn),–,?,-103,–,–,?
CN1C2=CC=CC=CC2=[N+](C)C12C=CC(=[N+]([O-])[O-])C=C2[N+](=O)[O-] (stereo not drawn),–,?,–,–,–,?
Cc1ccc(NC(=O)c2ncn(CCCN[C@H](C)c3cccc4ccccc34)n2)cc1C,–,15µM,–,?,–,16µM
COC(=O)c1ccc(Cn2c(=O)cc(C)c3c(C)nn(C)c32)cc1,·,16µM,·,–,–,10µM
Cc1ccccc1OCc1ccc(-c2nc(C#N)c(NCc3cccnc3)o2)o1,·,21µM,·,?,–,15µM
CCCC(=O)NC1=C(Cl)C(=O)c2ccccc2C1=O,–,0.651µM,-100.9,–,–,0.651µM
O=C(CN1C(=O)c2ccccc2C1=O)NC1CCS(=O)(=O)C1 (stereo not drawn),·,–,–,–,–,–
O=[N+]([O-])c1ccc(C[n+]2cc(-c3ccc(Cl)c(Cl)c3)n3c2CCCCC3)cc1,–,5.8µM,–,–,–,?
CC(C)CN(C(=O)CCC(=O)OCC(=O)N(C)c1ccccc1)c1c(N)n(CC(C)C)c(=O)[nH]c1=O,–,–,–,–,–,–
COc1ccc(NC(=O)CN(C)C(=O)c2cn(-c3ccccc3)nc2-c2ccc(OC)cc2)cc1,–,?,–,–,–,?
Cc1ccc2oc3nc(C)c(C(=O)O)cc3c(=O)c2c1,–,?,–,?,11µM,?
COC(=O)c1c(-c2ccc(Cl)cc2)noc1N1CCN(c2cccc(C(F)(F)F)c2)CC1,·,23µM,·,–,–,15µM
CCCC(=O)c1cc(F)c(N2CCOCC2)cc1C,–,–,–,–,–,–
COc1ccc(CNC(=O)CCCN2C(=O)NC3(CCCC3)C2=O)cc1,–,–,–,–,–,–
SMILES,ASM inhibitor,TDP1 cell noCPT,IL1B secr inh,TGFb SMAD3 inh,HepG2 viability,DT40 TDP1 CPT
COc1cc(/C=N/OCC(=O)NC2CCCCC2C)ccc1OCc1ccc(Cl)cc1 (stereo not drawn),·,18.4µM,?,?,–,18.4µM
O=C(Oc1ccc(N(Cc2cccs2)C2=NS(=O)(=O)c3ccccc32)cc1)c1ccccc1,–,23µM,–,–,–,?
O=C(NCc1ccccc1)c1ccc(-c2ccccc2F)o1,–,–,–,–,–,–
Cc1cccc(NC(=O)Cn2c(=O)n(Cc3ccco3)c(=N)c3c4c(sc32)COC(C)(C)C4)c1,–,?,–,–,–,?
O=C(CSCC(=O)N1CCCCC1)Nc1nc(-c2ccccc2)c(-c2ccccc2)s1,?,16µM,–,?,–,18µM
N/C(=N\OC(=O)Nc1ccc(Cl)cc1)c1ncc(C(F)(F)F)cc1Cl,–,–,–,–,–,–
O=C(Nc1nnc(S(=O)(=O)N2CCc3ccccc32)s1)c1cccc(Cl)c1,·,21µM,·,7.9µM,–,21µM
CCN(CC)C(=O)Oc1ccc2c(=O)c(-c3ccc(OC)cc3)coc2c1,–,23µM,-60,–,–,?
CC1(C)Cc2c(cnn2-c2ccc(F)cc2)C(NC(=O)CN2CCCCC2=O)C1 (stereo not drawn),–,–,–,–,–,–
CCN1CCN(C(c2ccccc2OC)c2nnnn2C2CCCCC2)CC1 (stereo not drawn),–,–,–,–,–,–
CN1/C(=C/C(=O)COC(=O)C2COc3ccccc3O2)C(C)(C)c2ccccc21 (stereo not drawn),–,20.6µM,–,–,–,25.9µM
CCCN(CC(=O)Nc1ccc(F)c(F)c1F)CC(=O)Nc1c(Cl)cccc1Cl,–,4.1µM,–,–,–,10µM
Cc1cc(NC(=O)CS(=O)(=O)c2cn(Cc3cccc(C(F)(F)F)c3)c3ccccc23)no1,·,21µM,–,?,–,?
Cc1onc(-c2c(F)cccc2Cl)c1C(=O)Nc1ccc(S(=O)(=O)N2CCOCC2)cc1,–,?,–,–,–,–
Oc1ccccc1-c1nc(NCc2ccco2)c2ccccc2n1,–,?,–,–,–,–
COc1cccc(C(c2nnnn2-c2c(C)cccc2C)N2CCN(C/C=C/c3ccccc3)CC2)c1OC (stereo not drawn),·,?,–,?,–,?
CCc1ccc(CNC(=O)c2cc(-c3ccc(Br)s3)nc3ccccc23)cc1,·,18µM,·,–,–,?
Cc1cc(Cl)ccc1OCC(=O)NNC(=O)c1ccc(=O)[nH]c1,–,–,–,–,–,–
CCc1nnc2c3ccccc3nc(Nc3cc(C)cc(C)c3)n12,·,3.7µM,·,–,–,6.5µM

# Bioassay records deposited in PubChem BioAssay by National Center for Advancing Translational Sciences (NCATS).
